Bioassay records from PubChem BioAssay.
This is a sample that favours compounds with a hit; in the whole collection about 5.7% have one here.
PI5P4Ka inh: PI5P4K alpha (human) kinase inhibition. hit rate 1.2% among 330,000. P48426. PI5P4Kalpha enzyme, ADP-Glo luminescence, 60 min; active compounds read low. AID 652105. max response, %; active = max response of -50% or lower; inconclusive = between -30% and -50%; inactive = -30% or higher; note: value at the top dose of about 77 µM; % is set by controls: 0 for no effect and ±100 for the full control effect
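Compounds were pin-transferred onto PI5P4Kalpha and substrate in HEPES pH 7.4 buffer with EGTA, CHAPS and 5% DMSO. ATP (5 microM final) started the reaction, which ran 60 minutes at room temperature before ADP-Glo detection.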
HP1b binding inh: inhibitors of HP1-beta chromodomain binding to methylated histone tails; P83916; AlphaScreen HP1-beta / biotin-H3K9me3 peptide binding; Potency, µM (series often up to 114 µM), for the others: at the highest dose activity change, negative = inhibition, hits mostly inhibitors; hit rate 0.56% among 390,000; AID 540317; note: potency is the fitted concentration of half-maximal effect; nearly all actives have a fitted effect of over 70% in size
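Compound inhibition of the preformed complex between 50 nM HP1-beta and 50 nM biotinylated H3K9me3 peptide was read by AlphaScreen. Buffer was PBS pH 7.4 with 0.01% Tween-20. Incubations ran 30 min at room temperature, with 10 ug/mL donor/acceptor beads.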
JMJD2A Tudor inh: inhibitors of human JMJD2A Tudor domain | O75164 | AlphaScreen JMJD2A-Tudor / H3K4me3 peptide binding | Potency, µM (highest dose often 114 µM), inactives show at the top dose activity change, negative = inhibition, hits mostly inhibitors | hit rate 4.4% among 390,000 | AID 504339; note: potency is the fitted concentration of half-maximal effect; % is set by controls: 0 for no effect and ±100 for the full control effect; nearly all actives have a fitted effect of over 50% in size
JMJD2E inh: blocks human JMJD2E demethylase activity; AID 2147; Potency, µM (highest dose often 57.1 µM), without a hit: top-dose activity change, negative = inhibition, usual class: inhibitors; hit rate 1.6% among 230,000; JMJD2E catalytic domain, FDH-coupled NADH fluorescence (FDH is formaldehyde dehydrogenase); active = well fitted inhibition curve with a large enough effect, not every such curve was filed as active; inconclusive = small, poorly fitted or top-dose-only effect, or another doubt; inactive = no such curve, though single readings can be large or run the other way;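 note: potency is the fitted concentration of half-maximal effect; 0% = wells with enzyme and -100% = buffer wells without enzyme; nearly all actives have a fitted effect of over 50% in size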
BAZ2B block: blocks human BAZ2B; AID 504333; AlphaScreen BAZ2B-H3K14Ac peptide displacement; hit rate 4.4% among 360,000; Q9UIF8; Potency, µM (series often up to 114 µM), inactives show at the highest dose activity change, negative = inhibition, actives largely listed as inhibitors; note: potency is the fitted concentration of half-maximal effect; % is set by controls: 0 for no effect and ±100 for the full control effect; nearly all actives have a fitted effect of over 60% in size
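AlphaScreen displacement: compounds (up to 110uM) incubated 30 min at room temperature with a preformed 50 nM BAZ2B/50 nM biotinylated H3K14Ac peptide complex in PBS pH 7.4 with Tween-20. Donor and acceptor beads at 10 ug/mL final added, 20 min light-protected before reading.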
L3MBTL1 inh: blocks human L3MBTL1; Q9Y468; AlphaScreen L3MBTL1–H3K9me1 peptide binding; Potency, µM (highest dose often 57.1 µM), inactives show at the top dose activity, negative = inhibition, hits mostly inhibitors; hit rate 0.66% among 230,000; note: potency is the fitted concentration of half-maximal effect; % is set by controls: 0 for no effect and ±100 for the full control effect; nearly all actives have a fitted effect of over 60% in size
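Displacement of a biotinylated histone H3(1-15) peptide monomethylated at Lys9 (75 nM) from L3MBTL1 (50 nM) was measured by AlphaScreen after a 30 min room-temperature compound incubation; cefsulodin titration served as intraplate control.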
* marks the source's active call; other numbers are inactive results; ? = inconclusive; . = no result given; [ ] = dose if it differs, or a comment. Unless noted, calls come from the whole dose curve; as a rule, active = well fitted inhibition curve with a large enough effect; inconclusive = small, poorly fitted or top-dose-only effect; inactive = no such curve, though single readings can be large or run the other way.

SMILES	PI5P4Ka inh	HP1b binding inh	JMJD2A Tudor inh	JMJD2E inh	BAZ2B block	L3MBTL1 inh
Cn1c(Cn2nnc3ccccc32)nnc1SCC(=O)c1ccc(F)cc1	.	22%	45µM*	-13%	-6%	-3%
Cc1cc(Br)ccc1NC(=O)CCS(=O)(=O)c1cccc2nsnc12	.	21%	-22%	.	-21%	.
N#Cc1cc2c([nH]c1=S)CCCCCC2	.	?	3.2µM*	?	-4%	-3%
CCn1c(C(C)NC(=O)c2ccc(Cl)cc2)n[nH]c1=S (centres undefined)	1	-9%	10µM*	-13%	-18%	.
CCOC(=O)c1cccc(OCC(O)CNCCOc2ccccc2F)c1 (centres undefined)	5	71µM*	18µM*	.	?	.
CC(C)c1ccc(/C=N/n2c(COc3ccccc3)n[nH]c2=S)cc1	-2	40µM*	35µM*	.	?	.
O=C(COc1ccccc1Cl)NCC1(N2CCOCC2)CCCCC1	.	50%	-17%	.	-11%	.
CCC[C@H]1NC(=O)[C@H](C)N(C)C(=O)C(C)(C)C(=O)C(C)NC(=O)[C@H](Cc2ccc(OC)cc2)N(C)C(=O)[C@H](C(C)C)N(C)C(=O)CNC(=O)[C@H](CC(C)C)N(C)C(=O)CNC(=O)[C@H]([C@@H](C)CC)OC(=O)[C@H]1C (some centres undefined)	-3	-6%	22µM*	.	.	-8%
Cc1n[nH]c(=S)n1/N=C/c1ccc(-c2ccccc2[N+](=O)[O-])o1	-1	3%	40µM*	-24%	-32%	.
COCCn1c(C)cc(O)c(C(c2ccccc2)N2CCN(c3ccccc3)CC2)c1=O (centres undefined)	.	27%[57 µM]	8%	.	3%	.
CCC(Sc1nnc(C)s1)C(=O)Nc1nccs1 (centres undefined)	4	23%	-6%	-1%	-5%	-1%
CC(C)C[C@@H](CNCC(=O)[C@H](C)NC(=O)c1[nH]cnc1C(=O)N[C@@H](C)CN)NC(=O)c1nc[nH]c1C(=O)N[C@@H](C)C(=O)O	-3	66%	50µM*	.	.	.
COc1ccc(OC)c(NC(=O)C(C)N2c3cccc4cccc(c34)S2(=O)=O)c1 (centres undefined)	3	27%	-17%	.	-1%	.
Cn1c(-c2ccccc2)c(C(=O)CC#N)c2ccccc21	2	20%	-5%	-2%	-9%	11%
O=[N+]([O-])c1cccc(-c2ccc(/C=N/n3c(-c4ccccc4)n[nH]c3=S)o2)c1	2	1%	-10%	3%	-5%	-5%
C=CC1=C(C(=O)O)N2C(=O)C(NC(=O)Cc3ccccc3)C2SC1 (centres undefined)	.	79µM*	40µM*	-12%	?	.
Cc1ccccc1NC(=O)Cc1nc(COC(=O)c2cccc(C)c2O)cs1	12	8%	-14%	.	-12%	.
CCN1CCN(c2cc(N3CCN(C(=O)c4ccco4)CC3)c3c4c(onc24)-c2ccccc2C3=O)CC1	-16	?	28µM*	.	11µM*	.
CC(CC(=O)Nc1ccccc1)NCCCN1CCCC1=O (centres undefined)	1	79µM*	0.71µM*	.	50µM*	.
COCCNC(=O)C(Cc1c[nH]c2ccccc12)NC(=O)OCc1ccccc1 (centres undefined)	-1	66%	-18%	.	5%[0.457 µM]	-2%
COc1cc(Cl)ccc1OCc1cc(C(=O)N(C)CC2CCCCO2)no1 (centres undefined)	-1	23%	-3%	.	-5%[57.1 µM]	.
COc1ccc(C(=O)Nc2ccc(S(=O)(=O)Nc3nccc(C)n3)cc2)cc1	-8	63%	5%	.	0%	.
C=CCNC(=O)/C(C#N)=C/c1c(N2CCN(c3ccc(OC)cc3)CC2)nc2c(C)cccn2c1=O	0	?	25µM*	.	?	.
CCc1cccc(-n2c(=O)c3cccnc3n2CC(=O)Nc2ccc(OC)c(Cl)c2)c1	.	44%	-7%	.	-1%	.
COC(=O)C1=C(C)N(CCCC(=O)O)C(=O)NC1c1ccccc1Cl (centres undefined)	-82*	46%	4%	.	.	.
SMILES	PI5P4Ka inh	HP1b binding inh	JMJD2A Tudor inh	JMJD2E inh	BAZ2B block	L3MBTL1 inh
COc1cccc(NC(=S)NC(=O)/C=C/c2ccco2)c1	-54*	-12%	?	.	50µM*	-27%
O=C(NCCCn1ccnc1)/C(=C/c1ccco1)NC(=O)c1ccccc1	-4	43%	-16%	.	.	.
CCCCN(CCCNC(=O)c1cc(Nc2ccc(OC)c(OC)c2)nc2ccccc12)Cc1ccccc1	.	?	28µM*	.	.	.
COc1ccc(C(c2c(C)[nH]n(C(N)=S)c2=O)C(C#N)C#N)cc1 (centres undefined)	-1	24%	-7%	-8%	5%	27%
COc1ccc(-n2c(C)cc(C(=O)CN3CCCCC3)c2C)cc1	1	22%	-17%	-26%	-34%	-9%
COc1ccc(CNCc2cccc3ccccc23)cc1	4	?	18µM*	.	?	5%
Cc1ccc(NC(=O)Cn2c(=O)ccc3cc(S(=O)(=O)N4CCCC4)ccc32)cc1N(C)C	.	25%[57 µM]	-1%	.	4%	.
O=C(O)c1cc(NC(=O)c2cccc(C(=O)Nc3cc(C(=O)O)cc(C(=O)O)c3)c2)cc(C(=O)O)c1	2	21%	?	.	-8%[57.1 µM]	?
CCN1CCN(Cc2ccc(NC(=O)c3cc(NC(=O)c4cc(-c5ccc(OC)cc5)n[nH]4)cc(OC)c3)cc2C(F)(F)F)CC1	-67*	-16%	?	-9%	?	.
COC(=O)CCC(=O)OC1(C)C(=O)C2=CN(CCc3c[nH]c4ccccc34)C(c3ccc(OC)cc3)=CC2=C(Br)C1=O (centres undefined)	-27	0%	?	2%[11.4 µM]	.	.
Cc1cc(C)c(NC(=O)c2ncoc2-c2ccco2)c(C)c1	.	34%	3%	.	-28%	.
COc1ccc(C(=O)C=Cc2cccs2)c(O)c1	12	?	45µM*	.	.	.
Cc1c(C)c2cc3c(c(C)c2oc1=O)OCN(CCc1ccc(F)cc1)C3	.	30%	-11%	.	0%	.
CCOC(=O)C1=C(CSc2nc(CC)c(C)cc2C#N)OC(N)=C(C#N)C1c1ccc(OC)cc1 (centres undefined)	-13	21%	32µM*	-2%	-25%	1%
CCOC(=O)C1CCCN(C/C=C/c2ccccc2)C1 (centres undefined)	0	?	22µM*	.	?	5%
CC(=O)c1c(C)[nH]c(C(=O)OCC(=O)N2CCN(S(=O)(=O)c3ccc(C)cc3)CC2)c1C	-2	5%	-11%	.	50µM*	1%
Oc1ccc([C@@H]2CNCCc3c2cc(O)c(O)c3Cl)cc1	.	.	.	11µM*	.	.
CC(=O)Nc1ccc2c(c1)n(C)c(=O)n2C	.	18%	-8%	2%	-8%	1%
O=C(O)Cc1ccc(NC(=O)C2CC=CCC2C(=O)O)cc1 (centres undefined)	.	.	.	4%	56µM*	?
N#Cc1c(-c2ccc(Cl)cc2)cc(-c2cccs2)nc1SCC(=O)O	?	-18%	28µM*	.	22µM*	.
CN(C)c1ccnc(Nc2ccccc2)c1C#N	4	37%	-2%	-11%	-4%	1%
O=C1c2cccc3cccc(c23)C(=O)N1c1nccs1	.	37%	3%	-17%	5%	0%
